Measurements taken from PubChem BioAssay (EPA / NIEHS).
Calls of active or inactive are those of the source. The calls were made as follows: active = hit-call score of the fitted dose curve at least 0.9, where 1 is the maximum; inactive = score below 0.9.

experiment: BSK_BF4T_SRB: Viability Assessment in the BioMAP Diversity Plus: BF4T Assay (AID 2284274); settings: primary human bronchial epithelial cells with fibroblasts
Procedure: BSK_BF4T is a cell-based, multiplexed-readout assay that uses bronchial epithelial cells and dermal fibroblasts, a human vascular primary cell, with measurements taken at 24 hours after chemical dosing in a microplate: 96-well plate.BSK_BF4T_SRB is an assay component measured in the BSK_BF4T assay. It measures 0.1% sulforhodamine related to cell death using Sulforhodamine staining technology.Data from the assay component BSK_BF4T_SRB was analyzed at the endpoint, BSK_BF4T_SRB, in the positive analysis fitting direction relative to DMSO as the negative control and baseline of activity. Using a type of viability reporter, gain or loss-of-signal activity can be used to understand protein changes. To generalize the intended target to other relatable targets, this assay endpoint is annotated to the 'cell morphology' intended target family, where the subfamily is 'cell conformation'.
The levels of cell surface (or secreted, indicated by the prefix "s") biomarker endpoints were measured by ELISA. Overt cytotoxicity to cells in confluent adherent cultures (all systems other than the BT system) was assessed by measuring total protein levels using sulforhodamine B (SRB) staining in parallel cultures at the time of biomarker measurements, indicated as SRB endpoints. For proliferation assays for adherent cell types, individual cell types are cultured at sub-confluence and relative cell numbers quantified by SRB staining at time points optimized for each system (48 h: 3C and CASM3C systems; 72 h: BT and HDF3CGF systems; 96 h: SAg system). SRB was performed by staining cells with 0.1% SRB after fixation with 10% TCA and reading wells at 560 nm.Viability and proliferation of PBMC (T cells) was quantified by Alamar Blue reduction for the SAg and BT systems. For PBMC viability (referred to as PBMC Cytotoxicity within the assay endpoint names), cells were plated (75,000/well in a 96-well plate) and then chemical samples added for 1 h before addition of activators, SEB and TSST-1 (20 ng/mL final concentration each). Cells were incubated for 90 h. Then, Alamar Blue (20 uL/well) (Invitrogen, Cat DAL1100) was added for 6 h, and the plates were read with a fluorescence microplate reader at 546/580 nm (excitation/emission). For PBMC proliferation, cells were plated and activated as above but incubated for only 16 h prior to addition of Alamar Blue. Plates were read after 6 h.

Q: With OCCC(F)(F)C(F)(F)C(F)(F)C(F)(F)F as the compound, how does the outcome read?
A: inactive

Q: For NCC(F)(F)C(F)(F)C(F)(F)C(F)(F)F, which outcome is on record?
A: inactive

Q: With OC(O)(C(F)C(O)(O)C(F)(F)F)C(F)(F)F as the compound, how does the outcome read?
A: inactive

Q: With FC(F)=C(F)C(F)(F)C(F)(F)C(F)(F)C(F)(F)C(F)(F)C(F)(F)F as the compound, how does the outcome read?
A: inactive

Q: For FC(F)(F)COC(OCC(F)(F)F)OCC(F)(F)F, which outcome is on record?
A: inactive

Q: For C[Si](C)(C)C(F)(F)C(F)(F)C(F)(F)F, which outcome is on record?
A: inactive

Q: For FC(F)C(F)(F)COCC1CO1 (stereo not given), which outcome is on record?
A: inactive

Q: For O=C(Cl)C(F)(F)C(F)(F)C(F)(F)C(=O)Cl, which outcome is on record?
A: inactive

Q: With O=S(=O)(O)CCC(F)(F)C(F)(F)C(F)(F)C(F)(F)C(F)(F)C(F)(F)F as the compound, how does the outcome read?
A: inactive

Q: For FC(F)(F)C(F)(F)C(F)(F)C(F)(F)C(F)(F)C(F)(F)I, which outcome is on record?
A: inactive
